Source: PubChem
This is a sample that favours compounds with a hit; in the whole collection about 19% have one here.
DT40 TDP1 no CPT = qHTS for Inhibitors of human tyrosyl-DNA phosphodiesterase 1 (TDP1): qHTS in cells in absence of CPT | DT40 Tdp1-/- hTDP1 cells, no CPT, ATP luminescence, 48 h | Potency, µM (series often up to 46.2 µM), inactives show at the top dose activity change, negative = growth inhibition, usual class: inhibitors | actives 15% (n = 420,000) | AID 686978, 2013; further: potency means the concentration at half of the fitted maximal effect; nearly all actives have a fitted effect of over 55% in size
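DT40 Tdp1-/-;hTDP1 cells, no CPT (DMSO vehicle only), 400 cells/well; compounds pin-transferred; ≥48 hr, 37 °C; CellTiter-Glo 30 min RT dark, luminescence read.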
HT1080NT lethal = kills 2HG-producing HT-1080-NT fibrosarcoma cells | HT-1080-NT fibrosarcoma viability, CellTiter-Glo ATP luminescence, 48 h | Potency, µM (top dose mostly 46.1 µM), without a hit: at the highest dose activity, negative = less viability, most hits filed as cytotoxic | actives 1.6% (n = 360,000);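 further: NT is the 2HG producing partner of a matched IDH1 knockdown line; potency means the concentration at half of the fitted maximal effect; 0% = DMSO-treated cells and -100% = media-only wells without cells; nearly all actives have a fitted effect of over 55% in size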
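HT-1080-NT; 750 cells/well; 5% FBS RPMI; 48 h compound, 37 degrees C; CellTiter-Glo luminescence; curve fitting and curve-class assignment.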
HT1080 IDH1KD tx = toxicity to HT-1080 IDH1 knockdown cells (counter line); actives 2% (n = 360,000); Potency, µM (doses to about 46.1 µM), for inactives: at the highest dose activity, negative = toxicity, actives largely listed as cytotoxic; AID 686971; HT-1080 IDH1 knockdown viability, ATP luminescence, 48 h;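 further: potency means the concentration at half of the fitted maximal effect; 0% = DMSO wells and -100% = cell-free medium wells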
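% activity derives from luminescence (CellTiter-Glo), normalised to DMSO and no-cell wells. HT-1080-IDH1KD cells, 750/well, had 48 h compound exposure at 37 °C.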
TDP1 cell CPT = growth inhibition of DT40 Tdp1-/-;hTDP1 cells with camptothecin (screen for TDP1 inhibitors); Potency, µM (top dose mostly 46.2 µM), inactives show at the highest dose activity change, negative = growth inhibition, most hits filed as inhibitors; chicken DT40 Tdp1-/-;hTDP1 cells + 20 nM CPT, ATP luminescence, 48 h; actives 12% (n = 420,000); further: potency means the concentration at half of the fitted maximal effect; nearly all actives have a fitted effect of over 55% in size
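Cell growth measured by CellTiter-Glo luminescence after a minimum 48 h, 37 C compound exposure with 20 nM CPT in Tdp1-knockout DT40 cells stably expressing hTDP1, seeded 400/well; qHTS titration format.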
IL1B secr inh = inhibitors of inflammasome signaling (IL-1 beta secretion); THP-1 LPS/ATP IL-1B secretion, AlphaLISA, 16 h; stronger effect = lower value; activity change, % at 57.5 µM; actives 4.7% (n = 360,000); in the data active means activity change below about -50%; inconclusive means mostly about -30% to -49%
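Secreted IL-1B measured by AlphaLISA bead assay after 16 h compound exposure of THP-1 cells; compounds (final up to 57.5 uM) added 1 h before LPS (250 ng/mL) and ATP (1.25 mM) stimulation; lower signal means less secretion.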
Active calls of the source: *; i = inactive; ? = inconclusive; . = no result shown; ! = repeats disagree; [ ] = another dose, or the depositor's remark. Unless noted, the call rests on the fitted dose curve; in most records, active means well fitted curve in the direction sought with a large enough effect; inconclusive means small, poorly fitted or top-dose-only effect, or another doubt; inactive means no such curve, though single readings can be large; an effect the other way counts as inactive or inconclusive. Unless noted, on the % scale 0 is the no-effect control and ±100 the full control effect.

SMILES	DT40 TDP1 no CPT	HT1080NT lethal	HT1080 IDH1KD tx	TDP1 cell CPT	IL1B secr inh
Cc1cccc(NC(=O)c2sc3nc4c(c(-c5cccs5)c3c2N)CN(C)CC4)c1	?	-5%	-13%	?	-86*
CN(CC1COc2ccccc2O1)C(=O)c1cccc(S(=O)(=O)N2CCCC2)c1 (stereo unspecified)	?	-2%	?	?	6
CP(=O)(Nc1cc(Cl)ccc1Cl)c1nc2c(s1)CCCC2 (stereo unspecified)	?	-7%	0%	?	-15
Cc1nc([N+](=O)[O-])cn1CC(O)c1ccc2c(c1)OCO2 (stereo unspecified)	4%	.	.	-11%	.
C=CC[C@H]1CC(Cc2ccccc2)=C[C@H](CC=C)N1	18µM*	-4%	-2%	16µM*	-75*
CC1=NN(c2ccccc2)C(=O)/C1=C\C=C1\N(C)c2ccccc2C1(C)C	23µM*	-3%	-2%	?	-13
CCOC(=O)c1c(C)oc2c1c(C=NCCO)c(O)c1ccccc12	?	?	23µM*	-69%	-112*
Cc1ccc(NS(=O)(=O)c2ccc3c(c2)N(C)CCO3)cc1	?	3%	-9%	?	64
O=C(Nc1ccc(NC(=O)c2cc3ccccc3o2)cc1)c1ccco1	?	?	-29%	?	1
CCC(C)(C(=O)NC1CCCCC1)N(C(=O)CNC(=O)c1ccccc1)c1c(C)n(C)n(-c2ccccc2)c1=O (stereo unspecified)	-3%	13%	10%	-2%	12
CC(C)CC(=O)Nc1c(C(=O)N2CCN(c3ccccc3)CC2)oc2ccccc12	21µM*	.	.	15µM*	.
Cc1cc(C(=O)C[N+]2(C)CCOCC2)c(C)n1-c1ccc(Br)cc1	?	7%	0%	?	-69*
COc1cc(OC)c(N(C)C(=O)c2sc3nc4n(c(=O)c3c2C)CCCCC4)cc1Cl	-2%	.	.	17%	.
CC(C(=O)Nc1ccc(F)cc1Cl)N1CCN(S(=O)(=O)c2cccs2)CC1 (stereo unspecified)	?	-7%	0%	?	?
CN(Cc1c(F)cccc1Cl)C(=O)c1ccc(NC(=O)CC2SC(N3CCCC3)=NC2=O)cc1 (stereo unspecified)	18µM*	-1%	0%	?	-11
Fc1ccc(/C=N/n2c(C3CCCCC3)n[nH]c2=S)cc1	0%	11%	10%	0%	-2
COc1cc(C(=O)NCC(=O)N2CCN(S(=O)(=O)c3cc(C)ccc3C)CC2)cc(OC)c1OC	3.7µM*	7.3µM*	6.5µM*	5.8µM*	91
CC(C)c1ccc(NC(=O)CSc2nc(=O)n(CCCN3CCOCC3)c3c2CCC3)cc1	-14%	-10%	-11%	-2%	-63*
CS(=O)(=O)Nc1cccc(C(=O)CC2(O)C(=O)Nc3ccccc32)c1 (stereo unspecified)	-6%	-6%	-6%	11%	7
OCCCCNCc1cc(Br)ccc1OCc1ccccc1F	?	-28%	-17%	?	-70*
Cc1cc(-c2ccc(S(=O)(=O)Nc3ccc(Cl)cc3C)cc2)on1	3.3µM*	.	.	4.6µM*	.
Cc1ccc(C)c2[nH]c(=O)c(C(c3nnnn3Cc3ccccc3)N3CCc4ccccc4C3)cc12 (stereo unspecified)	-11%	-29%	-27%	21µM*	-10
O=S1(=O)N=C(Nc2nc3c(s2)CCCC3)c2ccccc21	5.2µM*	-19%	-16%	6.5µM*	5
N#Cc1nc(COc2ccc(Br)cc2)oc1N1CCCCCC1	16µM*	-22%	-10%	15µM*	-21
CCC1=Nc2cc(C(=O)NCCc3ccccc3)ccc2Sc2ccc(Cl)cc21	6.5µM*	.	.	8.2µM*	.
SMILES	DT40 TDP1 no CPT	HT1080NT lethal	HT1080 IDH1KD tx	TDP1 cell CPT	IL1B secr inh
CCOC(=O)c1cnc(-n2nc(C)cc2C)nc1NNc1nc(-c2ccccc2)cc(-c2ccccc2)n1	3.3µM*	?	?	3.7µM*	23
COc1ccc(/C=C/C(=O)Nc2ccc(C)c(S(=O)(=O)N3CCOCC3)c2)cc1	18µM*	?	21µM*	?	-25
Cc1cccc(NC(=O)NC(C)CCc2ccccc2)c1 (stereo unspecified)	-17%	1%	-7%	-18%	-57*
COC(=O)c1cc2c(ccn2-c2ccc(F)cc2)n1Cc1cccc(OC)c1	16µM*	-11%	?	7.3µM*	-16
CCCCn1c(-c2ccc(Br)cc2F)nc2c1c(=O)[nH]c(=O)n2CC(C)C	23µM*	?	-24%	21µM*	-68*
CCN(C(=O)c1cccs1)c1nc(-c2ccc(OC)cc2)cs1	?	?	0%	-3%	-20
Clc1ccc(-c2csc3ncnc(NCCN4CCOCC4)c23)cc1	13µM*	?	-27%	18µM*	-7
CCOc1ccc2nc(S(=O)(=O)NC(=O)C3(C)CCN3C(=O)CCc3cccs3)sc2c1 (stereo unspecified)	-2%	12%	?	7%	54
CCOC(=O)[C@]12CCCC=C1N(Cc1cccc3ccccc13)C(=O)[C@H](CC(=O)NCc1ccc(C)o1)C2	?	?	?	?	-2
Cc1ccc(NC(=O)c2oc3ccccc3c2NC(=O)c2cc3ccccc3o2)cc1	16µM*	.	.	?	.
COCCN(C(=O)COC(=O)/C=C/c1ccc(Cl)c(Cl)c1)c1c(N)n(Cc2ccccc2)c(=O)[nH]c1=O	18µM*	0%	-2%	16µM*	-7
CCOC(=O)C1=C(COC(=O)COc2ccc(C#N)cc2)NC(=O)NC1C (stereo unspecified)	16µM*	3%	-10%	9%	i
O=C(CCNC(=O)N1CC(=O)Nc2ccccc21)NCc1cccc(Cl)c1	?	17%	1%	6%	0
O=C(Cn1sc2ccccc2c1=O)Nc1ccc(F)cc1	2.1µM*	?	?	2.9µM*	-104*
CCOC(=O)C1CCN(C(=O)c2cc(S(=O)(=O)N3CCCCCC3)ccc2OC)CC1	-2%	-8%	4%	-3%	0
COc1ccccc1N=CC=C1OC(C)(C)C(C)(C)O1	?	-18%	?	0%	-75*
COc1ccc(-c2cc(=O)oc3c(C)c(OC(C)C(=O)Nc4ccc(CN5CCOCC5)cc4)ccc23)cc1 (stereo unspecified)	?	-25%	?	?	-20
CO[C@H]1[C@H](NC(=O)c2ccsc2)c2ccccc2C12CCN(Cc1cnn(C)c1C)CC2	-13%	.	.	13%[9.04 µM]	.
